Assay results published in PubChem BioAssay AID1159580 (chemical genetic matrix, 2015).
Hit rate of the full screen: of about 5,500 compounds, about 2,000 (36%) were called active. Roughly 18% stayed inconclusive and do not appear here. Rule as the data show it: active = normalized growth mostly below about 0.91 (no sharp cut-off); inconclusive = no clear call, values can overlap the other calls; inactive = mostly above about 0.92. Some of the results follow.

Test: chemical genetic growth profiling, strain panel (AID 1159580);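 also: tested at 20 µM; growth read once vehicle control cultures reached saturation at 30 °C; 1 = growth at the plate median or of vehicle wells; lower values mean less growth of the strain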
Conditions: S. cerevisiae deletion strains, growth OD

Measured: normalized growth

CCCCCCc1cc2c(C)cc(=O)oc2cc1O
active: locus YBR229C, strain ROT2, active compounds read low 0.895 | locus YHR087W, strain rtc3, active compounds read low 0.725 | locus YJR075W, strain HOC1, active compounds read low 0.888 | locus YLR039C, strain RIC1, active compounds read low 0.721 | locus YLR262C, strain YPT6, active compounds read low 0.782
inactive: locus YAL013W, strain DEP1, active compounds read low 0.979 | locus YCL061C, strain MRC1, active compounds read low 0.968 | locus YDL101C, strain DUN1, active compounds read low 1.02 | locus YDL134C, strain PPH21, active compounds read low 0.976 | locus YDR150W, strain NUM1, active compounds read low 0.996 | locus YEL061C, strain CIN8, active compounds read low 0.966 | locus YGR078C, strain PAC10, active compounds read low 0.996 | locus YGR229C, strain SMI1, active compounds read low 0.976 | locus YHR030C, strain SLT2, active compounds read low 0.922 | locus YJL187C, strain SWE1, active compounds read low 0.938 | locus YJR043C, strain POL32, active compounds read low 1.03 | locus YKL190W, strain CNB1, active compounds read low 0.959 | locus YLR058C, strain SHM2 (second series), active compounds read low 0.981 | locus YLR085C, strain ARP6, active compounds read low 0.864 | locus YML094W, strain GIM5, active compounds read low 0.918 | locus YMR219W, strain ESC1, active compounds read low 0.973 | locus YMR263W, strain SAP30, active compounds read low 0.976 | locus YMR307W, strain GAS1, active compounds read low 0.803 | locus YNL153C, strain GIM3, active compounds read low 0.965 | locus YNL298W, strain CLA4 (second series), active compounds read low 0.942 | locus YNL322C, strain KRE1, active compounds read low 0.989 | locus YNR030W, strain Alg12, active compounds read low 0.927 | locus YOL006C, strain TOP1, active compounds read low 0.863 | locus YPL055C, strain LGE1, active compounds read low 0.896 | locus YPL241C, strain CIN2, active compounds read low 0.932 | locus YPR135W, strain CTF4, active compounds read low 0.792
